High-throughput results: PubChem, National Center for Advancing Translational Sciences (NCATS)
DRD3 antagonist – qHTS of D3 Dopamine Receptor Antagonist: qHTS; AID 652054, 2013; D3R cells, DiscoveRx beta-arrestin luminescence, antagonist mode; hits give low values; D(3) dopamine receptor (Homo sapiens), P35462; max response, negative = inhibition, %; 360,000 tested, 2.5% active; in the data active = max response below about -50%; inconclusive = no clear call, values can overlap the other calls
Target sequence (P35462 whole entry, looked up): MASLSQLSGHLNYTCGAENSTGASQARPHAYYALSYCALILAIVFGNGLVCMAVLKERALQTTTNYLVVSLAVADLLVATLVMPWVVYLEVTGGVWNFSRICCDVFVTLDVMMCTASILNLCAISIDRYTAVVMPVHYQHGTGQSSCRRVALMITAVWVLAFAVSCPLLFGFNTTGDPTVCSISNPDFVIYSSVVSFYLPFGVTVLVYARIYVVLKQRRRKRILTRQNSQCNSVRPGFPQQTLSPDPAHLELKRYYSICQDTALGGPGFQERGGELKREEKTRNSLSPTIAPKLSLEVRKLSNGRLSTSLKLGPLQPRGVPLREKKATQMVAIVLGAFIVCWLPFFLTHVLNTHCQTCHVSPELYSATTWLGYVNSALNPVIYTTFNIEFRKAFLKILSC
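Cells plated overnight at 1500 cells/well, then exposed to library compounds with dopamine controls for 90 minutes at 37 degrees C. DiscoveRx reagent added for 30–60 minutes at room temperature; luminescence read, quantitative HTS format.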
IL1B secr inh – qHTS for Inhibitors of Inflammasome Signaling: IL-1-beta AlphaLISA Primary Screen; AID 743279, 2014; activity change, % at 57.5 µM; 360,000 tested, 4.7% active; THP-1 LPS/ATP IL-1B secretion, AlphaLISA, 16 h; hits give low values; in the data active = activity change below about -50%; inconclusive = mostly about -30% to -49%
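Secreted IL-1B measured by AlphaLISA bead assay after 16 h compound exposure of THP-1 cells; compounds (final up to 57.5 uM) added 1 h before LPS (250 ng/mL) and ATP (1.25 mM) stimulation; lower signal means less secretion.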
D3 ag – qHTS of D3 Dopamine Receptor Agonist: qHTS | D(3) dopamine receptor (Homo sapiens), P35462 | D3R DiscoveRx beta-arrestin cells, luminescence, 90 min | max activation, % | 410,000 tested, 0.58% active | AID 652048, 2013; in the data active = max activation above about 30%
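Agonist-mode cell screen: cells plated at 1500/well and incubated overnight at 37 °C, then exposed to library compounds for 90 min at 37 °C. Detection reagent was added for 30–60 min at room temperature, and luminescence was read.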
ATXN viability – Viability Counterscreen for Primary qHTS for Inhibitors of ATXN expression. S2 cells (HEK-293 line with an ATXN2-luciferase reporter) viability, CellTiter-Fluor protease fluorescence, 24 h. Potency, µM (highest dose often 56.7 µM), usual class: cytotoxic. 400,000 tested, 0.49% active. AID 651635, 2014; also: nearly all actives have a fitted effect of over 40% in size
a7 integrin act – qHTS for Activators of Integrin-Mediated Alleviation for Muscular Dystrophy | alpha7betagal myoblasts, beta-gal FDG fluorescence, 48 h | Potency, µM (top dose mostly 38.3 µM), usual class: activators | 350,000 tested, 0.064% active | AID 624291, 2012; also: nearly all actives have a fitted effect of over 60% in size
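Alpha7betagal+/- myoblasts (passage 13) were plated 16-24 hr, then exposed to compounds (1:260 dilution of DMSO stock) for 48 hours at 37C. After MPER lysis, β-galactosidase reporter activity was read as FDG fluorescence (ex 480/em 540) after 30 minutes.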
ATXN2 expr inh – Primary qHTS for Inhibitors of ATXN expression; 360,000 tested, 0.72% active; Potency, µM (doses to about 57 µM), actives largely listed as inhibitors; AID 1745845, 2022; HEK-293 ATXN2-luciferase reporter, luminescence, 24 h; also: nearly all actives have a fitted effect of over 55% in size
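qHTS (up to 57 uM final) was run with 24 h compound exposure of reporter cells at 37 °C. Each well was multiplexed: SteadyGlo luminescence measured ATXN2-luciferase expression after a fluorogenic Gly-Phe-AFC viability readout (25 uM final).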
Hits are given with their value; ! = not confirmed by another sample; [ ] = remark or other dose. This is a sample that favours compounds with a hit; in the whole collection about 7% have one here. Unless noted, calls follow the shape of the dose curve; as a rule, active = well fitted curve in the direction sought with a large enough effect; inconclusive = small, poorly fitted or top-dose-only effect, or another doubt; inactive = no such curve, though single readings can be large; an effect the other way counts as inactive or inconclusive.

Results for O=C(Nc1ccc(S(=O)(=O)Nc2nccs2)cc1)c1ccccc1OC(F)F ?
DRD3 antagonist: inactive; IL1B secr inh: inactive; D3 ag: inactive; ATXN viability: inactive; a7 integrin act: 10µM; ATXN2 expr inh: inactive

What do the screens show for `Cc1nnc(SCC(=O)Nc2cccc(S(=O)(=O)N(C)c3ccccc3)c2)s1`?
DRD3 antagonist: inactive; IL1B secr inh: inactive; D3 ag: 34; ATXN viability: inactive; a7 integrin act: inactive; ATXN2 expr inh: inactive

What do the screens show for `Cn1c(CNc2nc3ccccc3n2CCN2CCCCC2)nc2ccccc21`?
DRD3 antagonist: inconclusive; IL1B secr inh: inactive; D3 ag: inactive; ATXN viability: inactive; a7 integrin act: inactive; ATXN2 expr inh: inactive

How did CSc1ccc(C2=CC(=O)C[C@H](c3ccc4c(c3)OCO4)C2)cc1 do in these assays?
DRD3 antagonist: -51.9; IL1B secr inh: inactive; D3 ag: inactive; ATXN viability: inactive; a7 integrin act: inactive; ATXN2 expr inh: inactive

Results for Cc1ccc([N+](=O)[O-])cc1NC(=O)c1ccc(-c2ccccc2)cc1 ?
DRD3 antagonist: inactive; IL1B secr inh: inactive; D3 ag: inactive; ATXN viability: inactive; a7 integrin act: inactive; ATXN2 expr inh: inactive

What do the screens show for `CC(=O)c1cccc(NC(=O)CC2S/C(=N/N=C3CCCCCC3)NC2=O)c1` (stereo not given)?
DRD3 antagonist: inactive; IL1B secr inh: inactive; D3 ag: inactive; ATXN viability: inactive; a7 integrin act: inactive; ATXN2 expr inh: inactive

What do the screens show for `c1cc(CNC2C3CC4CC(C3)CC2C4)ccn1` (stereo not given)?
DRD3 antagonist: -57; IL1B secr inh: inactive; D3 ag: inactive; ATXN viability: inactive; a7 integrin act: inactive; ATXN2 expr inh: inactive

Results for COc1ccc(S(=O)(=O)N2CCN(C(=O)CN3C(=O)NC(C)(C)C3=O)CC2)cc1 ?
DRD3 antagonist: inactive; IL1B secr inh: inactive; D3 ag: inactive; ATXN viability: inactive; a7 integrin act: inactive; ATXN2 expr inh: inactive

What do the screens show for `CCNC(=S)/N=C(/Nc1ccccc1)Nc1nc(C)cc(C)n1`?
DRD3 antagonist: inactive; D3 ag: inactive; ATXN viability: inactive; a7 integrin act: inactive; ATXN2 expr inh: inactive

How did CC(NS(=O)(=O)c1cccc(Cl)c1)C(=O)Nc1ccc(-c2nc3ccccc3s2)cc1 (stereo not given) do in these assays?
DRD3 antagonist: inactive; IL1B secr inh: inactive; D3 ag: inactive; ATXN viability: inactive; a7 integrin act: inactive; ATXN2 expr inh: inactive

How did CCOC(=O)c1c(O)c2c(n(Cc3ccco3)c1=O)CCCC2 do in these assays?
DRD3 antagonist: inactive; IL1B secr inh: inactive; D3 ag: 44; ATXN viability: inactive; a7 integrin act: inactive; ATXN2 expr inh: inactive

What do the screens show for `NS(=O)(=O)c1ccc(Cl)c(C(=O)Nc2ccccc2[N+](=O)[O-])c1`?
DRD3 antagonist: inactive; IL1B secr inh: -56; D3 ag: inactive; ATXN viability: inactive; a7 integrin act: inactive; ATXN2 expr inh: inactive

Results for CC(C)n1cc(/C=N/NC(=O)COc2cccc3cccnc23)c2ccccc21 ?
DRD3 antagonist: inactive; IL1B secr inh: -77.5; D3 ag: 34.5; ATXN viability: inconclusive; a7 integrin act: inactive; ATXN2 expr inh: inactive

What do the screens show for `CN(CCC#N)C(=O)COC(=O)c1nn(-c2ccccc2)c(=O)c2ccccc12`?
DRD3 antagonist: -58; IL1B secr inh: inactive; D3 ag: inactive; ATXN viability: inactive; a7 integrin act: inactive; ATXN2 expr inh: inactive

What do the screens show for `Cc1ccc(CCNc2nc3ccccc3c3nc(-c4ccccc4)nn23)cc1`?
D3 ag: inactive; ATXN viability: inactive; ATXN2 expr inh: inactive

What do the screens show for `COCn1c(-c2cccc(Br)c2)nc2ccccc21`?
DRD3 antagonist: inactive; IL1B secr inh: inactive; D3 ag: inactive; ATXN viability: inactive; a7 integrin act: inactive; ATXN2 expr inh: inactive

What do the screens show for `CCN(CC)CCCNC(=O)c1ccc2c(Cl)c3c(nc2c1)CCCC3`?
DRD3 antagonist: inactive; D3 ag: inactive; ATXN viability: 20µM!; a7 integrin act: inactive; ATXN2 expr inh: 28µM

What do the screens show for `Cc1[nH]c2ccccc2c(=O)c1SC(F)(F)C(F)C(F)(F)F` (stereo not given)?
DRD3 antagonist: inactive; IL1B secr inh: inactive; D3 ag: inactive; ATXN viability: inactive; a7 integrin act: inactive; ATXN2 expr inh: inactive

Results for O=C(CCS(=O)(=O)c1ccc(Br)s1)NC1CCCC1 ?
DRD3 antagonist: inactive; IL1B secr inh: inactive; D3 ag: inactive; ATXN viability: inactive; a7 integrin act: inactive; ATXN2 expr inh: inactive

How did CC(C)CCNC(=O)C(=O)NCc1ccccc1 do in these assays?
DRD3 antagonist: inactive; IL1B secr inh: inactive; D3 ag: inactive; ATXN viability: inactive; a7 integrin act: inactive; ATXN2 expr inh: inactive

How did CC(C)CCn1c(=O)c2ccccc2n2c(CN3CCOCC3)nnc12 do in these assays?
DRD3 antagonist: -54.2; IL1B secr inh: inactive; D3 ag: inactive; ATXN viability: inactive; a7 integrin act: inactive; ATXN2 expr inh: inactive[2.22 µM]

How did CN1CCC(=O)N([C@H](CSc2ccccc2)Cc2ccccc2)CC1 do in these assays?
DRD3 antagonist: inactive; IL1B secr inh: inactive; D3 ag: inactive; ATXN viability: inactive; a7 integrin act: inactive; ATXN2 expr inh: inactive

How did COc1ccc(-c2c(C#Cc3ccsc3)c3cc(-c4ccc(C(N)=O)cc4)ccc3n2C)cc1 do in these assays?
DRD3 antagonist: inactive; IL1B secr inh: inactive; D3 ag: inactive; ATXN viability: inactive; a7 integrin act: inactive; ATXN2 expr inh: inactive

How did Cn1c(NCc2cccnc2)nc2cc(-c3ccc(C(=O)N4CCOCC4)cc3)sc2c1=O do in these assays?
DRD3 antagonist: -78; IL1B secr inh: inactive; D3 ag: inactive; ATXN viability: inactive; ATXN2 expr inh: inactive

What do the screens show for `CCOC(=O)C1=C(COC(=O)c2nc(Cl)ccc2Cl)NC(=O)NC1C` (stereo not given)?
DRD3 antagonist: inactive; IL1B secr inh: inactive; D3 ag: inactive; ATXN viability: inconclusive; a7 integrin act: inactive; ATXN2 expr inh: inactive

Results for CCOC(=O)/C(=C\c1ccc(OC(F)F)cc1)C1=Nn2c(nnc2-c2ccc(Cl)cc2)SC1 ?
DRD3 antagonist: -90.1; IL1B secr inh: -102.1; D3 ag: inactive; ATXN viability: inconclusive; a7 integrin act: inactive; ATXN2 expr inh: inconclusive

Results for CCOC(=O)c1c(NC(=O)c2ccc(S(=O)(=O)N3CCC(C)CC3)cc2)sc2c1CCN(C(C)C)C2 ?
D3 ag: inactive; ATXN2 expr inh: inactive

How did CCOC(=O)c1c2c(n(-c3ccc(OC)cc3)c1C)C(=O)C(=O)c1ccccc1-2 do in these assays?
DRD3 antagonist: inactive; IL1B secr inh: inactive; D3 ag: inactive; ATXN viability: 8.9µM; a7 integrin act: inactive; ATXN2 expr inh: 8.9µM

How did Cc1[nH]n2c(=O)cc(-c3ccc([N+](=O)[O-])cc3)nc2c1-c1ccccc1 do in these assays?
DRD3 antagonist: -80.8; IL1B secr inh: inactive; D3 ag: inactive; ATXN viability: inconclusive; a7 integrin act: inactive; ATXN2 expr inh: 20µM
